Laboratory results taken from PubChem BioAssay AID504832 (National Center for Advancing Translational Sciences (NCATS), 2011).
In all, about 310,000 compounds went through this assay and about 18,000 (5.8%) were called active. Not shown: some 22% with an inconclusive outcome. For the sample, actives were picked, then their nearest neighbours and some compounds at random. Values without a mark were called inactive. Calls come from the whole dose curve; as a rule, active = well fitted inhibition curve with a large enough effect; inconclusive = small, poorly fitted or top-dose-only effect, or another doubt; inactive = no such curve, though single readings can be large or run the other way.

Test: Primary qHTS for delayed death inhibitors of the malarial parasite plastid, 48 hour incubation
Details: P. falciparum luciferase growth in erythrocytes; series mostly up to 28.7 µM; activity change, negative = inhibition: at the top concentration
Excerpt: The goal of this screen is to discover new antimalarial compounds that act by inhibiting the development of the apicoplast in the malarial parasite Plasmodium falciparum. The biochemical processes that make this organelle essential for erythrocytic stage parasites are not well understood. However, antibiotics such as azithromycin and tetracycline, which target the apicoplast translational machinery, have a potent antimalarial effect.
We have developed a cell-based assay that measures parasite growth based on the expression of an integrated copy of a firefly luciferase reporter. To detect small molecules that cause this "delayed death" phenotype, erythrocytes infected with the luciferase-expressing parasites were incubated with compounds for either one or two generations, corresponding to 48 and 96 hours, respectively. Compounds that inhibit parasite growth in the second generation, but not the first, should be enriched in antimalarials that target the apicoplast. Growth inhibition is detected by a decrease in luciferase activity.
Assay Provider: David Fidock and Eric Ekland, Columbia University
Keywords: NIH Roadmap, MLPCN, MLI, MLSMR, qHTS, NCGC, qHTS, malaria, luciferase, viability
Four microliters of culture medium (RPMI 1640 with 0.5% w/v Albumax (GIBCO), 24 mM sodium bicarbonate and 10 ug/mL gentamycin) were dispensed by a Multi-drop Combi into white solid 1536-well plates (Grenier) and 23 nL compound was added by a pin tool. Four microliters of infected erythrocytes (2% hematocrit, 0.1% parasitemia final concentration) in culture medium were dispensed and the plates incubated for 48 hours at 37 C in 5% CO2. Two microliters of luciferase detection reagent was added and luminescence was detected by a ViewLux (PerkinElmer) reader.
% is set by controls: 0 for no effect and ±100 for the full control effect; potency is the fitted concentration of half-maximal effect.

Row | SMILES | activity change, negative = inhibition | Potency
1 | CCOc1cc2c(cc1OCC)C(C(=O)O)C(c1ccc(OC)c(O)c1)N(C)C2=O (centres undefined) | 8.88% | –
2 | CCCC(=O)N1CCC(CCC(=O)NC2CC2)CC1 | 40.2% | –
3 | CCOC(=O)c1cc(NC(=O)c2cccnc2)cc(C(=O)OCC)c1 | – | 2.94 µM (active)
4 | COC(=O)C1=C(c2ccccc2OCc2ccccc2)C[C@@H]2CC[C@H]1N2C(=O)NCc1ccc(OC)cc1 | – | 13.1 µM (active)
5 | Cc1nc(/N=C(\N)NC(=O)NC2CCCCC2)nc2ccccc12 | – | 2.94 µM (active)
6 | O=C(OCC(=O)N1CCc2ccccc21)C1CCCN1S(=O)(=O)c1ccc(Cl)cc1 (centres undefined) | -19.4% | –
7 | COC(=O)c1ccc(C(=O)OC)c(NC(=S)N2CCN(c3cc(Cl)ccc3C)CC2)c1 | 14.3% | –
8 | COc1ccc(S(=O)(=O)NCc2ccc(C(=O)N(C)Cc3ccco3)cc2)cc1 | -0.0888% | –
9 | COc1ccc(/C(C)=N/NC(=O)c2ccc3nc[nH]c3c2)cc1 | 2.07% | –
10 | Cc1ccc(NC(=O)CCCNC(=O)c2ccc(Cl)cc2)cc1S(=O)(=O)N1CCOCC1 | -1.73% | –
11 | COc1ccc(-c2cc(C(=O)NC(Cc3c[nH]c4ccccc34)C(=O)O)c(C)o2)cc1OC (centres undefined) | 36.3% | –
12 | CS(=O)(=O)N(CC(=O)Nc1ccc(F)cc1)C1CCCCC1 | 33.5% | –
13 | CC1=C(C(N)=O)C(c2ccc(F)cc2)n2nc(CCCO)nc2N1 (centres undefined) | 5.98% | –
14 | O=C(Nc1cn(-c2ccccc2)nc1-c1ccccc1)c1ccccc1 | -6.02% | –
15 | Cc1cccc2sc(N(CCCN(C)C)C(=O)CCS(=O)(=O)c3ccccc3)nc12 | 22.4% | –
16 | CCOc1cc(C(=S)N2CCOCC2)ccc1OS(=O)(=O)c1ccc(Br)cc1 | -22.3% | –
17 | O=C(c1ccncc1)N1CCN(S(=O)(=O)c2cccc([N+](=O)[O-])c2)CC1 | 1.94% | –
18 | O=C(CCN1C(=O)C2CCCCC2C1=O)Nc1ccc(OC(F)F)cc1 (centres undefined) | -2.08% | –
19 | CC(C)(C)NC(=O)Cn1cnc([N+](=O)[O-])n1 | 10.5% | –
20 | N#Cc1cccc(NC(=O)CN2CCCCCC2)c1 | -0.588% | –
21 | CCC(C(=O)NCc1ccc(OC)cc1)n1nc(C)n2c(cc3occc32)c1=O (centres undefined) | -0.531% | –
22 | CCOC(=O)c1cnc2ccc(F)cc2c1Nc1ccc2c(c1)OCCO2 | – | 9.28 µM (active)
23 | CCOC(=O)c1ccc(-c2ccc(C(=O)Nc3cccnc3)o2)cc1 | – | 2.62 µM (active)
24 | CCC1CCCCN1CCCNC(=O)c1cc2c(Cl)nc3ccccc3c2s1 (centres undefined) | – | 11.7 µM (active)
25 | COC(=O)c1cn(C(=O)c2ccc(Cl)cc2)c2ccccc12 | 6.25% | –
26 | Cc1cccc(N2CCN(C(=O)c3ccccc3NC(=O)C3CCCCC3C(=O)O)CC2)c1 (centres undefined) | -6.43% | –

Row | SMILES | activity change, negative = inhibition | Potency
27 | COC(=O)C1=C(c2ccc3ccccc3c2)C[C@@H]2CC[C@H]1N2C(=O)NCCO | 3.2% | –
28 | CC1Sc2ccc(S(=O)(=O)CCC(=O)NCc3ccccc3Cl)cc2NC1=O (centres undefined) | 8.76% | –
29 | CCCCCn1c(=O)c(C(=O)NCc2ccccc2)c(O)c2ccccc21 | – | 9.28 µM (active)
30 | Cc1cc(=O)oc2c(C)c(OCC(=O)N3CCN(Cc4ccc5c(c4)OCO5)CC3)ccc12 | 4.8% | –
31 | Cc1cc(C)cc(NC(=O)CN2C(=O)c3ccccc3C2=O)c1 | 7.91% | –
32 | CC(=O)OC(COc1ccc(F)cc1)Cn1cnc2ccccc21 (centres undefined) | -11.7% | –
33 | CCC1CCC2(CC1)NC(=O)N(CC(=O)Nc1ccc(OC)cc1)C2=O (centres undefined) | 37% | –
34 | C/C(=N\Nc1nncc2ccccc12)c1ccc(Cl)c([N+](=O)[O-])c1 | 50.4% | –
35 | COc1ccc(C2(C)NC(=O)N(CC(=O)c3ccc4c(c3)OCO4)C2=O)cc1 (centres undefined) | 19.8% | –
36 | COC(=O)c1ccc(CSc2ccc3nnc(-c4ccccc4)n3n2)o1 | – | 10.4 µM (active)
37 | CC(=O)NCCn1c(SCC(=O)Nc2ccc(C)cc2)nc2ccccc2c1=O | 15.6% | –
38 | O=C(CSc1nnc(-c2cccs2)n1Cc1ccccc1)N1CCc2ccccc2C1 | – | 6.57 µM (active)
39 | COc1ccc(NC(=O)C2=CC(c3ccc(OC)c(OC)c3)=NS(=O)(=O)N2C)cc1 | – | 14.7 µM (active)
40 | CCO[C@@H]1OC(C(=O)N2CCOCC2)=C[C@H](C)[C@H]1CCCO | 12.4% | –
41 | Cc1ccc(N=C2SCCCN2C(=O)c2cccc(N3C(=O)CCC3=O)c2)cc1Cl | 0.551% | –
42 | COCCN1CCN(C(=O)c2cc(COc3ccc(F)cc3Cl)on2)CC1 | 5.96% | –
43 | COc1cccc(CNC(=O)CCCC(=O)Nc2cccc([N+](=O)[O-])c2)c1 | -0.0338% | –
44 | Cc1ccccc1CSCCNC(=O)c1ccc(Cl)c(S(=O)(=O)N2CCOCC2)c1 | – | 11.7 µM (active)
45 | Cc1ccc(F)cc1NC(=O)CSCc1c(C)noc1C | 1.25% | –
46 | COc1cc(OC)c(C(=S)N2CCCC2)cc1OC | -9.05% | –
47 | COc1ccc(-c2cc(C(=O)N3CCN(c4ccc(F)cc4)CC3)no2)cc1 | 1.13% | –
48 | COc1ccc(N=Nc2c(-c3ccc(OC)cc3)[nH]oc2=O)cc1 | 14% | –
49 | C=CCn1c(SCC(=O)NCCCO)nc2sc3c(c2c1=O)CCC3 | -8.06% | –
50 | CC(=O)N1CCN(CC(=O)Nc2ccc(C)c(F)c2)CC1 | -12.4% [at 0.00184 µM] | –
51 | CN(C(=O)c1cccc(OC2CCN(S(=O)(=O)N(C)C)CC2)c1)C1CCOC1 (centres undefined) | -0.341% | –
52 | CC1CCCN(CCCNC(=O)CN2C(=O)COc3ccc(S(=O)(=O)N4CCOCC4)cc32)C1 (centres undefined) | 16% | –

Row | SMILES | activity change, negative = inhibition | Potency
53 | COc1ccc(-c2nnc(SCc3cccnc3)o2)cc1 | -42.2% | –
54 | COc1ccc(C(=O)Nc2nc(-c3ccc(OC)cc3)c(-c3ccc([N+](=O)[O-])cc3)s2)cc1 | 37.7% | –
55 | OCC[C@H]1C[C@@H](O)[C@H](O)[C@]2(OCCCc3ccccc32)O1 | -27.5% | –
56 | CCCCC(=O)Nc1ccc2c(c1)OCCO2 | 132% | –
57 | Brc1ccccc1C1Nc2cccc3cccc(c23)N1 | – | 13.1 µM (active)
58 | Cc1cccc(NC(=O)c2nc[nH]c2C(=O)NCC(=O)OCc2ccccc2)c1 | 11.7% | –
59 | O=C(NCCC1CCCCN1S(=O)(=O)c1ccccc1)C(=O)NCC1CCCO1 (centres undefined) | 31.8% | –
60 | CC(=O)c1ccc(S(=O)(=O)N2CCC3(CC2)OCCO3)cc1 | -5.09% | –
61 | Cc1ccc(-n2c(-c3ccc(Cl)cc3)n[nH]c2=S)cc1 | -0.506% | –
62 | S=C(NCCc1ccccc1)N1CCn2cccc2C1c1ccncc1 (centres undefined) | – | 10.4 µM (active)
63 | O=Cc1cn(-c2ccccc2)nc1-c1ccccn1 | 21.5% | –
64 | O=C(CN1C(=O)C2C3CCC(C3)C2C1=O)Oc1ccc2ccccc2c1 (centres undefined) | 8.88% | –
65 | COC(=O)c1ccccc1Sc1c(/C=N/OCc2ccc(Cl)cc2)c(C(F)(F)F)nn1C | – | 1.85 µM (active)
66 | CC(=O)Nc1ccc(-c2nc3ccccc3o2)cc1 | 292% | –
67 | CC1CCN(C(=O)Cn2nnnc2CN2CCOCC2)CC1 | 5.66% | –
68 | N#CC(C#N)=CN=c1ccn(Cc2ccc(Cl)cc2Cl)cc1 | – | 2.94 µM (active)
69 | CCN(C(=O)COC(=O)c1sccc1C)c1c(N)n(Cc2ccccc2)c(=O)[nH]c1=O | 7.91% | –
70 | O=C(CCNC(=O)c1ccc([N+](=O)[O-])cc1)NC1CCCCC1 | 78.6% | –
71 | CCOc1cccc(=O)c2c(C)n(CC3CCCO3)c(C)c12 (centres undefined) | – | 14.7 µM (active)
72 | CC(=O)NC(Cc1c[nH]c2ccccc12)C(=O)NCCc1ccccc1 (centres undefined) | -4.66% | –
73 | COc1ccc(Nc2nnc(C)c3ccccc23)cc1 | 35.9% | –
74 | Cc1cc(C)c(S(=O)(=O)Nc2c(C)n(C)n(-c3ccccc3)c2=O)cc1[N+](=O)[O-] | -7.18% | –
75 | COc1ccc(C[C@H](C(=O)O)N2C(=O)c3ccc(C(=O)O)cc3C2=O)cc1 | 11.4% | –
76 | Cc1sc2nc(CSCC(=O)NC3CCCCC3)[nH]c(=O)c2c1C | 47.3% | –
77 | CC(=O)Nc1ccc(S(=O)(=O)NC2Cc3ccccc3C2)cc1 | -8.94% | –
78 | S=c1[nH]cc(-c2ccc(Cl)cc2)n1-c1ccccc1 | – | 1.85 µM (active)

Row | SMILES | activity change, negative = inhibition | Potency
79 | COc1cc(OC)cc(C(=O)NCCSCc2ccc(Cl)cc2)c1 | 6.73% | –
80 | CC(=O)c1ccc(S(=O)(=O)N2CCN(C(=O)/C=C/c3ccc4ccccc4n3)CC2)cc1 | – | 11.7 µM (active)
81 | COc1ccc(Cl)cc1NC(=O)COc1ccc2c(c1)OCO2 | -15.4% | –
82 | Cc1ccc(S(=O)(=O)CCC(=O)OCC(=O)NCCc2ccc(S(N)(=O)=O)cc2)cc1 | -10.4% | –
83 | COc1ccccc1N1CC(C(=O)NCCN2C(=O)S/C(=C\c3cccnc3)C2=O)CC1=O (centres undefined) | -2.32% | –
84 | Cc1ccc(CN2CCN(Cc3cn(C)nc3-c3ccccc3)CC2CCO)o1 (centres undefined) | -13.4% | –
85 | Cc1cccn2c(=O)nc(SCC(=O)NCc3ccccc3Cl)nc12 | -0.0063% | –
86 | O=C(Nc1ccc(OCC(=O)N2CCOCC2)cc1)c1cc(F)c(F)cc1Cl | 43.6% | –
87 | CCC1(c2ccccc2)C(=O)NC(=O)N(C)C1=O (centres undefined) | – | 16.9 µM (active)
88 | CCO[C@H]1OC(C(=O)N2CCCCCCC2)=C[C@@H](c2ccc(C(F)(F)F)cc2)[C@@H]1CCCO | – | 3.7 µM (active)
89 | CC(C)[C@@H](NC(=O)OC(C)(C)C)C(=O)NCC1CCC(C(=O)N[C@@H](Cc2ccccc2)C(=O)O)CC1 (some centres undefined) | -7.46% | –
90 | Cc1cc(-c2ccc(S(=O)(=O)N3CCN(c4cccc(C(F)(F)F)c4)CC3)s2)on1 | -14.9% | –
91 | CCn1c(SCC(=O)NC2CC2)nnc1-c1ccccc1OC | 19.1% | –
92 | COc1ccc([N+](=O)[O-])cc1NCC(=O)c1ccc(C)cc1 | -14.1% | –
93 | CCOc1ccc(N(C)Cc2cc(=O)oc3ccc(OC)cc23)cc1 | -9.2% | –
94 | COc1ccc(-n2c(C)cc(C(=O)CN3C(=O)NC4(CCc5ccccc54)C3=O)c2C)cc1 (centres undefined) | – | 4.15 µM (active)
95 | COC(=O)[C@@H](Cc1ccccc1)NC(=O)NCCc1ccccc1 | 12.7% | –
96 | O=C(COc1ccc(Cl)cc1Cl)N/N=C/c1ccccn1 | -14% | –
97 | COc1ccc(OC)c(/C(C)=N\NC(=O)c2cc3cc(Cl)ccc3n2C)c1 | -1.37% | –
98 | O=C(Nc1cccc(NC(=O)c2ccc(Br)cc2)c1)c1ccccc1 | 38.2% | –
99 | O=S(=O)(Nc1cc(S(=O)(=O)N2CCOCC2)ccc1N1CCCC1)c1cccs1 | 13.2% | –
100 | CSc1ncccc1C(=O)Nc1ccc(C)cn1 | 103% | –
101 | O=C(COC(=O)c1ccccc1)Nc1ccc(Cl)cc1C(=O)c1ccccc1 | 12.9% | –
102 | CC(C)CC(O)C1CCN(C(=O)CCc2nnc(-c3ccc4c(c3)OCO4)o2)CC1 (centres undefined) | -7.2% | –
103 | OCC[C@H]1C[C@@H](O)[C@H](O)[C@@]2(OCCc3ccccc32)O1 | 10% | –
104 | CCOC(=O)C1CCN(C(=O)c2oc3ccc(S(=O)(=O)N4CCCCCC4)cc3c2C)CC1 | – | 11.7 µM (active)
